Source: PubChem BioAssay AID1159580 (chemical genetic matrix, 2015)
Screen size: about 5,500 compounds; about 2,000 (36%) were called active. Another 18% or so got no clear call; they are omitted. No stated cut-off is given here; in the data, active means normalized growth mostly below about 0.91 (no sharp cut-off); inconclusive means no clear call, values can overlap the other calls; inactive means mostly above about 0.92. The list shows a part of the results.

Test: chemical genetic growth profiling, strain panel (AID 1159580);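 further: tested at 20 µM; growth read once vehicle control cultures reached saturation at 30 °C; 1 = growth at the plate median or of vehicle wells; lower values mean less growth of the strain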
Conditions: growth OD
[1] = S. cerevisiae deletion strains, locus YAL013W, strain DEP1, active compounds read low
[2] = S. cerevisiae deletion strains, locus YAL040C, strain CLN3, active compounds read low
[3] = S. cerevisiae deletion strains, locus YCL061C, strain MRC1 (second series), active compounds read low
[4] = S. cerevisiae deletion strains, locus YDR363W, strain ESC2, active compounds read low
[5] = S. cerevisiae deletion strains, locus YER002W, strain NOP16, active compounds read low
[6] = S. cerevisiae deletion strains, locus YJR075W, strain HOC1, active compounds read low
[7] = S. cerevisiae deletion strains, locus YMR263W, strain SAP30, active compounds read low
[8] = S. cerevisiae deletion strains, locus YNL175C, strain NOP13, active compounds read low
[9] = S. cerevisiae deletion strains, locus YNL197C, strain WHI3, active compounds read low
[10] = S. cerevisiae deletion strains, locus YNL224C, strain SQS1, active compounds read low
[11] = S. cerevisiae deletion strains, locus YOR083W, strain WHI5 (second series), active compounds read low
[12] = S. cerevisiae deletion strains, locus YPL055C, strain LGE1, active compounds read low
[13] = S. cerevisiae deletion strains, locus YGR078C, strain PAC10, active compounds read low
[14] = S. cerevisiae deletion strains, locus YNL153C, strain GIM3, active compounds read low
[15] = S. cerevisiae deletion strains, locus YAR019C, strain CDC15, active compounds read low
[16] = S. cerevisiae deletion strains, locus YBL105C, strain PKC1, active compounds read low
[17] = S. cerevisiae deletion strains, locus YBR135W, strain CKS1, active compounds read low
[18] = S. cerevisiae deletion strains, locus YBR136W, strain MEC1, active compounds read low
[19] = S. cerevisiae deletion strains, locus YBR160W, strain CDC28, active compounds read low
[20] = S. cerevisiae deletion strains, locus YDL017W, strain CDC7, active compounds read low
[21] = S. cerevisiae deletion strains, locus YDL028C, strain MPS1, active compounds read low
[22] = S. cerevisiae deletion strains, locus YDL101C, strain DUN1, active compounds read low
[23] = S. cerevisiae deletion strains, locus YDL108W, strain KIN28, active compounds read low
[24] = S. cerevisiae deletion strains, locus YDL132W, strain cdc53, active compounds read low
[25] = S. cerevisiae deletion strains, locus YDL214C, strain PRR2, active compounds read low
[26] = S. cerevisiae deletion strains, locus YDR052C, strain DBF4, active compounds read low
[27] = S. cerevisiae deletion strains, locus YDR054C, strain cdc34, active compounds read low
[28] = S. cerevisiae deletion strains, locus YDR226W, strain ADK1, active compounds read low
[29] = S. cerevisiae deletion strains, locus YDR477W, strain SNF1, active compounds read low
[30] = S. cerevisiae deletion strains, locus YER123W, strain YCK3, active compounds read low
[31] = S. cerevisiae deletion strains, locus YER133W, strain GLC7, active compounds read low
[32] = S. cerevisiae deletion strains, locus YFL009W, strain cdc4, active compounds read low
[33] = S. cerevisiae deletion strains, locus YFL029C, strain CAK1, active compounds read low
[34] = S. cerevisiae deletion strains, locus YFR003C, strain YPI1, active compounds read low
[35] = S. cerevisiae deletion strains, locus YFR019W, strain FAB1, active compounds read low
[36] = S. cerevisiae deletion strains, locus YFR028C, strain CDC14, active compounds read low
[37] = S. cerevisiae deletion strains, locus YGR040W, strain KSS1, active compounds read low
[38] = S. cerevisiae deletion strains, locus YGR052W, strain FMP48, active compounds read low
[39] = S. cerevisiae deletion strains, locus YGR092W, strain DBF2, active compounds read low
[40] = S. cerevisiae deletion strains, locus YHR030C, strain SLT2, active compounds read low
[41] = S. cerevisiae deletion strains, locus YHR079C, strain IRE1, active compounds read low
[42] = S. cerevisiae deletion strains, locus YHR082C, strain KSP1, active compounds read low
[43] = S. cerevisiae deletion strains, locus YHR205W, strain SCH9, active compounds read low
[44] = S. cerevisiae deletion strains, locus YIL147C, strain SLN1, active compounds read low
[45] = S. cerevisiae deletion strains, locus YJL095W, strain BCK1, active compounds read low
[46] = S. cerevisiae deletion strains, locus YJL128C, strain PBS2, active compounds read low
[47] = S. cerevisiae deletion strains, locus YJL157C, strain FAR1, active compounds read low
[48] = S. cerevisiae deletion strains, locus YJR016C, strain ILV3, active compounds read low
[49] = S. cerevisiae deletion strains, locus YJR066W, strain TOR1 (second series), active compounds read low
[50] = S. cerevisiae deletion strains, locus YJR066W, strain TOR1, active compounds read low
[51] = S. cerevisiae deletion strains, locus YKL048C, strain ELM1, active compounds read low
[52] = S. cerevisiae deletion strains, locus YKL067W, strain YNK1, active compounds read low
[53] = S. cerevisiae deletion strains, locus YKL101W, strain HSL1, active compounds read low
[54] = S. cerevisiae deletion strains, locus YKL193C, strain SDS22, active compounds read low
[55] = S. cerevisiae deletion strains, locus YKL203C, strain TOR2, active compounds read low
[56] = S. cerevisiae deletion strains, locus YLR113W, strain HOG1, active compounds read low
[57] = S. cerevisiae deletion strains, locus YLR133W, strain CKI1, active compounds read low
[58] = S. cerevisiae deletion strains, locus YLR403W, strain SFP1, active compounds read low
[59] = S. cerevisiae deletion strains, locus YML070W, strain DAK1, active compounds read low
[60] = S. cerevisiae deletion strains, locus YMR001C, strain CDC5, active compounds read low
[61] = S. cerevisiae deletion strains, locus YMR205C, strain PFK2 (second series), active compounds read low
[62] = S. cerevisiae deletion strains, locus YMR277W, strain FCP1, active compounds read low
[63] = S. cerevisiae deletion strains, locus YNL006W, strain LST8, active compounds read low
[64] = S. cerevisiae deletion strains, locus YNL020C, strain ARK1, active compounds read low
[65] = S. cerevisiae deletion strains, locus YNL161W, strain CBK1, active compounds read low
[66] = S. cerevisiae deletion strains, locus YNL183C, strain NPR1, active compounds read low
[67] = S. cerevisiae deletion strains, locus YNL207W, strain RIO2, active compounds read low
[68] = S. cerevisiae deletion strains, locus YNL222W, strain SSU72, active compounds read low
[69] = S. cerevisiae deletion strains, locus YNL307C, strain MCK1 (second series), active compounds read low
[70] = S. cerevisiae deletion strains, locus YOL078W, strain AVO1, active compounds read low
[71] = S. cerevisiae deletion strains, locus YOL136C, strain PFK27, active compounds read low
[72] = S. cerevisiae deletion strains, locus YOR061W, strain CKA2, active compounds read low
[73] = S. cerevisiae deletion strains, locus YOR119C, strain RIO1, active compounds read low
[74] = S. cerevisiae deletion strains, locus YOR231W, strain MKK1, active compounds read low
[75] = S. cerevisiae deletion strains, locus YOR329C, strain SCD5, active compounds read low
[76] = S. cerevisiae deletion strains, locus YPL031C, strain PHO85, active compounds read low
[77] = S. cerevisiae deletion strains, locus YPL153C, strain RAD53, active compounds read low
[78] = S. cerevisiae deletion strains, locus YPL204W, strain HRR25, active compounds read low
[79] = S. cerevisiae deletion strains, locus YPL209C, strain IPL1, active compounds read low
[80] = S. cerevisiae deletion strains, locus YPL256C, strain CLN2, active compounds read low
[81] = S. cerevisiae deletion strains, locus YPR025C, strain CCL1, active compounds read low
[82] = S. cerevisiae deletion strains, locus YPR106W, strain ISR1, active compounds read low
[83] = S. cerevisiae deletion strains, locus YPR111W, strain DBF20, active compounds read low
[84] = S. cerevisiae deletion strains, strain NNK1, active compounds read low
[85] = S. cerevisiae deletion strains, strain TSCII, active compounds read low

Measured: normalized growth

O=P(O)(O)C(Cl)(Cl)P(=O)(O)O
inactive: [1] 1.01 | [2] 0.972 | [3] 0.995 | [4] 1.04 | [5] 1.01 | [6] 1.03 | [7] 1 | [8] 1 | [9] 0.968 | [10] 1.02 | [11] 0.973 | [12] 1.02

CC12NC(Cc3ccccc31)c1ccccc12 (stereo not given)
inactive: [2] 0.983 | [3] 0.984 | [4] 1.04 | [5] 1.01 | [13] 0.992 | S. cerevisiae deletion strains, locus YNL128W, strain TEP1, active compounds read low 1.06 | [14] 0.997 | [8] 1 | [9] 1.01 | [10] 0.988 | [11] 1 | [12] 1.01

CC1(C)CC(=O)C=C(Sc2nc3ccccc3o2)C1
active: [56] 0.832
inactive: [15] 0.966 | [16] 0.968 | [17] 0.955 | [18] 0.965 | [19] 0.962 | [20] 0.974 | [21] 0.965 | [22] 0.958 | [23] 0.961 | [24] 0.947 | [25] 0.933 | [26] 0.984 | [27] 0.949 | [28] 0.967 | [29] 0.949 | [30] 0.926 | [31] 0.979 | [32] 0.953 | [33] 0.965 | [34] 0.971 | [35] 0.941 | [36] 0.957 | [37] 0.945 | [38] 0.916 | [39] 0.739 | [40] 0.983 | [41] 0.955 | [42] 0.992 | [43] 0.861 | [44] 0.962 | [45] 0.837 | [46] 0.924 | [47] 0.951 | [48] 0.952 | [49] 0.875 | [50] 0.946 | [51] 0.961 | [52] 0.946 | [53] 0.925 | [54] 0.953 | [55] 0.99 | [57] 0.938 | [58] 0.901 | [59] 0.927 | [60] 0.961 | [61] 0.948 | [62] 0.956 | [63] 0.974 | [64] 0.944 | [65] 0.967 | [66] 0.951 | [67] 0.948 | [68] 0.964 | [69] 0.873 | [70] 0.947 | [71] 0.907 | [72] 0.955 | [73] 1.01 | [74] 0.902 | [75] 0.97 | [76] 0.946 | [77] 0.949 | [78] 0.935 | [79] 0.965 | [80] 0.967 | [81] 0.968 | [82] 0.964 | [83] 0.939 | [84] 0.961 | [85] 0.956

Oc1c(Cl)cc(Cl)cc1C=Nc1nc(-c2ccc3ccccc3c2)cs1
active: [30] 0.59 | [39] 0.342 | [40] 0.486 | [47] 0.685 | [56] 0.62 | [57] 0.701 | [58] 0.639 | [59] 0.651 | [61] 0.741 | [64] 0.684 | [71] 0.537 | [72] 0.58 | [80] 0.558
inactive: [15] 0.958 | [16] 0.966 | [17] 0.947 | [18] 0.957 | [19] 0.96 | [20] 0.958 | [21] 0.958 | [22] 0.962 | [23] 0.959 | [24] 0.971 | [25] 0.793 | [26] 0.969 | [27] 0.957 | [28] 0.966 | [29] 0.802 | [31] 0.791 | [32] 0.956 | [33] 0.963 | [34] 0.961 | [35] 0.78 | [36] 0.966 | [37] 0.833 | [38] 0.827 | [41] 0.557 | [42] 0.814 | [43] 0.737 | [44] 0.952 | [45] 0.51 | [46] 0.971 | [48] 0.962 | [49] 0.86 | [50] 0.626 | [51] 0.871 | [52] 0.787 | [53] 0.854 | [54] 0.953 | [55] 0.824 | [60] 0.957 | [62] 0.958 | [63] 0.96 | [65] 0.965 | [66] 0.72 | [67] 0.959 | [68] 0.961 | [69] 0.757 | [70] 0.957 | [73] 0.855 | [74] 0.623 | [75] 0.963 | [76] 0.809 | [77] 0.768 | [78] 0.766 | [79] 0.954 | [81] 0.962 | [82] 0.973 | [83] 0.949 | [84] 0.964 | [85] 0.953

Cc1onc(-c2c(Cl)cccc2Cl)c1-c1nc(-c2ccc3c(c2)OCCO3)cs1
inactive: [1] 1.01 | S. cerevisiae deletion strains, locus YBR229C, strain ROT2, active compounds read low 1.01 | S. cerevisiae deletion strains, locus YCL061C, strain MRC1, active compounds read low 1 | [22] 1.01 | S. cerevisiae deletion strains, locus YDR150W, strain NUM1, active compounds read low 1.03 | S. cerevisiae deletion strains, locus YEL061C, strain CIN8, active compounds read low 1.02 | [13] 0.991 | [40] 0.998 | S. cerevisiae deletion strains, locus YHR087W, strain rtc3, active compounds read low 1.01 | S. cerevisiae deletion strains, locus YJL187C, strain SWE1, active compounds read low 1 | S. cerevisiae deletion strains, locus YJR043C, strain POL32, active compounds read low 1.01 | [6] 0.99 | S. cerevisiae deletion strains, locus YLR039C, strain RIC1, active compounds read low 0.959 | S. cerevisiae deletion strains, locus YLR058C, strain SHM2 (second series), active compounds read low 1.01 | S. cerevisiae deletion strains, locus YLR085C, strain ARP6, active compounds read low 0.973 | S. cerevisiae deletion strains, locus YLR262C, strain YPT6, active compounds read low 1 | S. cerevisiae deletion strains, locus YML094W, strain GIM5, active compounds read low 0.991 | S. cerevisiae deletion strains, locus YMR219W, strain ESC1, active compounds read low 1 | [7] 0.993 | S. cerevisiae deletion strains, locus YMR307W, strain GAS1, active compounds read low 0.946 | [14] 0.997 | S. cerevisiae deletion strains, locus YNL298W, strain CLA4 (second series), active compounds read low 0.987 | S. cerevisiae deletion strains, locus YNL322C, strain KRE1, active compounds read low 1.02 | S. cerevisiae deletion strains, locus YNR030W, strain Alg12, active compounds read low 1.02 | S. cerevisiae deletion strains, locus YOL006C, strain TOP1, active compounds read low 0.999 | [12] 1.04 | S. cerevisiae deletion strains, locus YPL241C, strain CIN2, active compounds read low 1.02 | S. cerevisiae deletion strains, locus YPR135W, strain CTF4, active compounds read low 0.934 | S. cerevisiae strains, strain wild type, active compounds read low 1.01
